# Experimental data as given in PubChem BioAssay AID686978 (National Center for Advancing Translational Sciences (NCATS), 2013).
# The campaign covered roughly 420,000 compounds. About 64,000 (15%) were called active. Roughly 27% stayed inconclusive and do not appear here. Calls come from the whole dose curve; as a rule, active = well fitted inhibition curve with a large enough effect; inconclusive = small, poorly fitted or top-dose-only effect; inactive = flat fitted curve, though single readings scatter. The list is a sample of the results. A call without a number means that no potency is given here.
# Experiment: qHTS for Inhibitors of human tyrosyl-DNA phosphodiesterase 1 (TDP1): qHTS in cells in absence of CPT; note: nearly all actives have a fitted effect of over 55% in size
# Settings: DT40 Tdp1-/- hTDP1 cells, no CPT, ATP luminescence, 48 h; activity change, negative = growth inhibition: at 46.2 µM (top of the series)
# Method in brief: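 Growth of hTDP1-complemented DT40 Tdp1-knockout cells is measured by ATP luminescence after at least 48 hr compound exposure at 37 °C, with DMSO substituting for the 20 nM CPT used in the parallel screen.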
# Potency is the fitted concentration of half-maximal effect.
row,SMILES,Potency
1,COP1(=O)C[C@@H](O)[C@@H](O)[C@@H](COCc2ccccc2)O1 (some centres not stated),inactive
2,COc1ccc(-c2nc(Cn3c(=O)cc(C)c4c(C)nn(-c5ccccc5)c43)c(C)o2)cc1OC,inactive
3,COc1cc2[nH]c(=S)n(Cc3ccc(C)o3)c(=O)c2cc1OC,inactive
4,CC(=O)N1C[C@@H](CO)[C@@H](N(C)C(=O)c2ccco2)C[C@H]1c1ccccc1,inactive
5,Nc1cc(N)nc(SCc2ccc(Cl)cc2)n1,inactive
6,CC1(C(=O)NS(=O)(=O)c2ccc3ccccc3c2)CCN1C(=O)C1(c2ccc(Cl)cc2)CCC1 (configuration not stated),inactive
7,Cc1ccc(-c2nn(-c3ccc(F)cc3)cc2C(=O)NCC(c2cccs2)N2CCOCC2)cc1 (configuration not stated),14.6 µM (active)
8,Cc1nnc(SC(C(=O)c2ccccc2)c2ccccc2)[nH]c1=O (configuration not stated),inactive
9,COc1ccc(C(=O)Nc2ccc(CN3CCOCC3)cc2)cc1,inactive
10,CN(C)CCCNC(=S)N1CCC(c2nc3ccccc3[nH]2)CC1,inactive
11,COc1cc(C2C(C#N)=C(N)Oc3n[nH]c(-c4ccccn4)c32)cc(OC)c1OC (configuration not stated),inactive
12,COc1cc(C(=O)NN(CCC#N)C2=NS(=O)(=O)c3ccccc32)cc(OC)c1OC,inactive
13,CCN(Cc1ccccc1)S(=O)(=O)c1cc(C(=O)O)ccc1OC,inactive
14,CN1CCN(c2ccc(S(=O)(=O)Nc3ccccc3)cc2[N+](=O)[O-])CC1,9.2 µM (active)
15,O=C(NNC(=O)C1C2CCC(C2)C1C(=O)O)c1ccc(Cl)cc1 (configuration not stated),inactive
16,Cc1ccc(F)c(S(=O)(=O)NC(=O)C2(C)CCN2C(=O)c2ccco2)c1 (configuration not stated),inactive
17,CNc1ncnc2ccc(-c3cccc(NS(C)(=O)=O)c3)cc12,18.4 µM (active)
18,CCCOC(=O)c1[nH]c2c(c1C)C(=O)CC(c1cc(OC)c(OC)c(OC)c1)C2 (configuration not stated),4.61 µM (active)
19,O=[N+]([O-])c1ccccc1OCCCCN1CCCCC1,inactive
20,CN(CC(=O)NCCN1CCOCC1)S(=O)(=O)c1ccc(F)cc1,inactive
21,Cc1cc(Br)ccc1NC(=O)c1sc2ncn(CC(=O)N3CCN(c4ccccn4)CC3)c(=O)c2c1C,inactive
22,Cn1cc[n+](C)c1COc1ccc(C=O)cc1,inactive
23,COc1ccc(NC(=O)CN2C(=O)NC(C)(c3ccccc3)C2=O)cn1 (configuration not stated),inactive

row,SMILES,Potency
1,CCOc1cc(/C=N/NC(=O)OC)ccc1OCCSc1ccc(Cl)cc1,inactive
2,COc1ccccc1Oc1nc(-c2cccnc2)nc2ccccc12,20.6 µM (active)
3,CC(=O)Nc1ccc(SCC(=O)NC(=O)c2ccc(Cl)cc2)cc1,inactive
4,CCCCCc1c(-c2cccc(Br)c2)ncn1CCc1ccccc1OC,18.4 µM (active)
5,Cc1cc(Cl)c(S(=O)(=O)NCCC(=O)O)cc1OCC(N)=O,inactive
6,O=C(OCC(=O)N1CCOCC1)c1ccc2ccccc2c1,inactive
7,COc1ccc(N2C(=O)CC(N3CCC(C(N)=O)CC3)C2=O)cc1 (configuration not stated),inactive
8,CCN(C(=O)COC(=O)c1ccccc1O)c1cccc2ccccc12,inactive
9,Cn1c(SCc2ccc(F)cc2)nnc1-c1ccncc1,inactive
10,N#Cc1cccc(CN2CCC(=O)N([C@H](CO)c3ccccc3)CC2)c1,inactive
11,CC1(C)C(=O)Nc2ccccc2N1C(=O)COC(=O)Cn1cnc2ccccc2c1=O,inactive
12,COCCn1c(C)cc(C(=O)CN2c3cccc4cccc(c34)S2(=O)=O)c1C,inactive
13,O=C(c1cccc(S(=O)(=O)N2CCCC2)c1)N(Cc1ccco1)C1CCS(=O)(=O)C1 (configuration not stated),inactive
14,CC1(C(=O)NS(=O)(=O)Cc2cccc(Cl)c2)CCN1C(=O)Cc1ccc(Cl)cc1Cl (configuration not stated),inactive
15,CC(=O)NCCC(=O)Nc1cc(S(=O)(=O)N2CCOCC2)ccc1N1CCOCC1,inactive
16,O=[N+]([O-])c1ccc(CN2CC(N3CCC(c4ccccc4)CC3)CS2(=O)=O)cc1 (configuration not stated),23.1 µM (active)
17,CCO/N=C(/C)c1c(O)cc(-c2ccccc2)n(-c2ccccc2)c1=O,inactive
18,COc1ccc(NC(=O)N(C)C[C@@H]2OCc3cn(nn3)CCCC(=O)N([C@H](C)CO)C[C@H]2C)c(OC)c1,inactive
19,Nc1ccn(CC(=O)N2CCN(c3ccccn3)CC2)c(=O)n1,inactive
20,O=C(NCc1ccccc1Cl)C1CCC(CNc2c(N3CCCCC3)c(=O)c2=O)CC1 (configuration not stated),inactive
21,NC(=S)NN=Cc1ccc(OC(=O)COc2cc(Cl)c(Cl)cc2Cl)cn1,5.8 µM (active)
22,COc1cc(/C=C(\C#N)c2nc3ccccc3[nH]2)ccc1O,23.1 µM (active)
23,CC(=O)Nc1c2c(nn1-c1ccc(C)cc1C)CS(=O)C2 (configuration not stated),inactive

row,SMILES,Potency
1,COCC(=O)Nc1ccc(Br)cc1,inactive
2,COCCNC(=O)c1ccc(Cn2c(SCC(=O)NCC3CCCO3)nc3ccc(Br)cc3c2=O)cc1 (configuration not stated),inactive
3,COc1ccc(C(=O)/C=C/c2cccnc2)c(OC)c1,18.4 µM (active)
4,CC(C)CC(CCc1ccccc1)OS(N)(=O)=O (configuration not stated),inactive
5,CC1=C(C(=O)Nc2ccccc2)C(c2ccc(C)cc2)n2nc(SCc3ccccc3C)nc2N1 (configuration not stated),inactive
6,Cc1cc(C)c(C#N)c(SCc2[nH]nc3c2C(c2ccccc2)C(C#N)=C(N)O3)n1 (configuration not stated),inactive
7,Cc1ccc(CNC(=O)CSc2c(C)cnc3c2c(=O)n(C)c(=O)n3C)cc1,inactive
8,Cc1cc(N2C(=O)C(=O)/C(=C(/O)c3ccccc3)C2c2cccc(Br)c2)no1 (configuration not stated),inactive
9,Cc1ccc(OCC(=O)OCc2cc(=O)n3nc(C4CC4)sc3n2)cc1,inactive
10,COc1cccc(C2/C(=C(/O)c3ccc(F)cc3)C(=O)C(=O)N2CCN(C)C)c1 (configuration not stated),inactive
11,CC(C)Cc1cc(C(=O)Nc2cc(Br)ccc2O)no1,14.6 µM (active)
12,COCCOC(=O)c1[nH]c2c(c1C)C(=O)CC(c1ccc(OC)cc1)C2 (configuration not stated),inactive
13,CCOc1ccc(C2CC(=O)c3c([nH]c(C(=O)OCc4ccccc4)c3C)C2)cc1 (configuration not stated),13 µM (active)
14,COC(=O)[C@@H]1C[C@@]2(O)[C@@H](O)[C@@H](O)[C@@H](O)C[C@H]2N1Cc1ccc(C)s1,inactive
15,Cc1noc(NS(=O)(=O)c2ccc(NC(=O)C34CCC(CC3)C4)cc2)c1C,inactive
16,CCOC(=O)CSC1=C(C#N)C(c2sccc2C)CC(=O)N1 (configuration not stated),3.55 µM (active)
17,COc1cc(NC(=O)COC(=O)c2cnc(C)cn2)c(C)cc1[N+](=O)[O-],inactive
18,Cc1cccc(CS(=O)(=O)c2ncc(Cl)c(C(=O)Nc3ccc(F)cc3)n2)c1,1.84 µM (active)
19,CC(=O)NCCc1ccc(S(=O)(=O)Nc2ccc(C)c(S(=O)(=O)N3CCOCC3)c2)cc1,inactive
20,N#CCCN(C(=O)COC(=O)c1ccc(S(=O)(=O)N2CCCCCC2)cc1)c1ccccc1,inactive
21,CSc1nnc2c(n1)OC(c1ccsc1)N(C(C)=O)c1ccccc1-2 (configuration not stated),inactive
